From PubChem
This is a sample that favours compounds with a hit; in the whole collection about 2.4% have one here.
D2 antagonist = HTS Assay for Allosteric Antagonists of the Human D2 Dopamine Receptor: Primary Screen for Antagonists | AID 485344, 2010 | HEK293 TREx D2 cells, calcium flux, dopamine EC80 | hit rate 2% among 340,000 | inhibition, % at 10 µM | D(2) dopamine receptor (Homo sapiens), P14416; in the data active = inhibition above about 30%; inactive = below that, where a call was filed; note: 0% is about no effect
Target sequence (P14416 whole entry, looked up): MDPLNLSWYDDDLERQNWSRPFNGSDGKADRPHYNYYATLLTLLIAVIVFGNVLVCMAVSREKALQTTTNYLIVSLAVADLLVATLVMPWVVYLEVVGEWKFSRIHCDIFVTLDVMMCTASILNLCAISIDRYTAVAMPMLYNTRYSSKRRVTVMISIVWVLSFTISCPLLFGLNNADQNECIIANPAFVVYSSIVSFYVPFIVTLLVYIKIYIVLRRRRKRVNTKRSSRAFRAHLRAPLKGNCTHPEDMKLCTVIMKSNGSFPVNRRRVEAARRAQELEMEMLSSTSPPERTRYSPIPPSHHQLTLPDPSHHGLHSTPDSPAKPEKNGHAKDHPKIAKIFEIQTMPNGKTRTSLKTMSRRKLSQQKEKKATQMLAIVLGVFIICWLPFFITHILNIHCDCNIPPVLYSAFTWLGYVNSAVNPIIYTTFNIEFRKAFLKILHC
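Dopamine at EC80 is the agonist stimulus; test compounds precede it by 180 s. Calcium flux read kinetically in a force-coupled, inducible HEK293 T-REx D2 cell line.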
D2 ag-1 = HTS Assay for Allosteric Agonists of the Human D2 Dopamine Receptor: Primary Screen for Agonists. HEK293 T-REx D2 cells, calcium flux agonist mode. activation, % at 2 µM. hit rate 0.53% among 340,000. AID 485358, 2010;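 active = activation over 3 SD above normal in the single-dose calcium agonist read, cut at about 30% in these data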; note: 0% is about no effect
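Agonism scored from kinetic calcium signal (1 read/sec, 180 s) following compound pin transfer, after a 10 s baseline. Cells: HEK293 Trex line expressing inducible D2 receptor coupled to calcium, dye-loaded after overnight culture at 30 C.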
D2 PAM-1 = Beta-Arrestin HTS for Positive Allosteric Modulators of the Human D2 Dopamine Receptor: Potentiators; D(2) dopamine receptor (Homo sapiens), P14416; DiscoveRx D2 beta-arrestin cells, luminescence, 90 min; 100% = 57 uM dopamine signal; potentiation, % (no concentration beside the values); hit rate 0.23% among 360,000; AID 624464, 2012; in the data active = potentiation above about 50%; inconclusive = mostly about 30% to 49%
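PathHunter D2 cells, attached overnight at 37 deg C, received compound in DMSO plus dopamine at EC20 (50 nM final) for 90 min at 37 deg C. Beta-arrestin recruitment was read as luminescence after 1 h with detection reagent at ambient temperature.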
D2 ag-2 = Beta-Arrestin HTS for Positive Allosteric Modulators of the Human D2 Dopamine Receptor: Agonists; D(2) dopamine receptor (Homo sapiens), P14416; DiscoveRx PathHunter D2 beta-arrestin, luminescence, 90 min; 100% = 57 uM dopamine signal; activation, % (no concentration beside the values); hit rate 0.084% among 360,000; in the data active = activation above about 40%; inconclusive = between about 15% and that limit
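DiscoveRx PathHunter D2 beta-arrestin cells (2,100/well) attached overnight, then compound-stimulated 90 min at 37 C in HBSS/10 mM HEPES/0.1% Tween-20 buffer; beta-galactosidase complementation read by luminescence after 1 h at ambient temperature. Dopamine 57 uM final (EC100) as control.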
D2 PAM-2 = HTS Assay for Positive Allosteric Modulators of the Human D2 Dopamine Receptor: Primary Screen for Potentiators; D(2) dopamine receptor (Homo sapiens), P14416; HEK293 T-REx D2, calcium flux, EC20 dopamine potentiation; potentiation, % at 10 µM; hit rate 0.34% among 340,000; AID 485347, 2010;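 active = potentiation over 3 SD above the plate norm, cut at about 30% in these data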; note: 0% is about no effect
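Primary screen. Calcium kinetics in induced HEK293 T-REx D2 cells: compound pre-addition 180 s, EC20 dopamine, 180 s more.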
* marks the source's active call; other numbers are inactive results; ? = inconclusive; nt = no result shown.

SMILES	D2 antagonist	D2 ag-1	D2 PAM-1	D2 ag-2	D2 PAM-2
O=C(Nc1nc(-c2ccccc2)cs1)c1ccco1	28	-1	-7	1	-8
N/C(Cc1ccc(Cl)cc1Cl)=N\OC(=O)c1ccccc1	-43	0	22	63*	-14
CCN(CC)C(=O)c1ccc2c(c1)N(Cc1ccc(C(F)(F)F)cc1)C(=O)c1ccccc1S2	nt	1	nt	nt	-15
Cc1ccc(Cn2cc(CCC(=O)NCC(C)c3ccccc3)c3ccccc32)cc1 (stereo not given)	nt	0	nt	nt	0
CCOC(=O)CSc1nnc(CNC(=O)c2cccc(C)c2)n1-c1ccccc1OC	nt	nt	-1	0	-3
COc1cccc(/C=C/C(=O)Nc2ccc3c(c2)OCCO3)c1OC	69*	1	-32	0	-23
COC(=O)C1C(O)CCC2CN3CCc4c([nH]c5ccccc45)C3CC21 (stereo not given)	50*	-2	-8	3	-23
CC(=O)N(c1ccc2oc(=O)sc2c1)S(=O)(=O)c1ccccc1	0	-1	?	2	4
CN(C)CCCN1c2ccccc2CCc2ccc(Cl)cc21	89*	2	-23	1	-29
Cc1ccc(NC(=O)C2C3C=CC4(O3)C2C(=O)N(CCN2CCOCC2)C4C(=O)NC2CCCCC2)cc1C (stereo not given)	1	0	-5	-2	1
CC(=O)C1=C(C)NC(C)=C(C(C)=O)C1c1cccs1	-10	0	6	-4	7
Cc1ccc(/C=N/NC(=O)c2cccs2)cc1[N+](=O)[O-]	35*	-1	-14	-1	-1
C=CCn1c(COc2ccccc2)nnc1SC(C)C(=O)N/N=C/c1cc(Cl)ccc1O (stereo not given)	5	-1	58*	5	-4
COc1ccccc1NC(=O)CC12CC3CC(CC(Br)(C3)C1)C2	-2	1	-4	1	5
CC(=O)c1ccc(N2CCN(c3nc4c(S(=O)(=O)c5ccc(C)c(C)c5)nnn4c4ccc(Cl)cc34)CC2)cc1	nt	1	nt	nt	4
COc1ccccc1CN1CC(C(=O)NCc2cccc(Cl)c2)CCC1=O (stereo not given)	36*	0	-6	-3	-10
Cn1cccc1Cc1nnc(SCC(=O)NC2CCCC2)n1-c1ccc(F)cc1	36*	2	2	-3	-1
CC(=O)c1cccc(NC(=O)COC(=O)c2ccc3c(c2)OCCO3)c1	39*	0	-15	-1	-10
CC(Sc1nnc(-c2cc3ccccc3o2)n1-c1ccccc1)C(=O)O (stereo not given)	45*	0	3	-2	-3
COCCn1nnnc1C(c1ccc(O)c(OC)c1)N1CCc2ccccc2C1 (stereo not given)	44*	1	-1	2	-18
CCN(CC)S(=O)(=O)c1ccc(C(=O)NCCSc2c(-c3ccc(F)cc3)[nH]c3ccccc23)cc1	nt	nt	nt	nt	-8
CC1CCCN(c2cc(N(C)CCO)c([N+](=O)[O-])c3nonc23)C1 (stereo not given)	-7	0	-5	-2	40*
O=c1cc(CN2CCCCCC2)nc2sccn12	-4	0	-4	-1	22
CCC(C)Oc1cccc(C(=O)Nc2ccccc2N2CCOCC2)c1 (stereo not given)	-2	0	-1	1	3
CCC1CCCCN1CCCNC(=O)CS(=O)Cc1nc(-c2ccc(OC)c(OC)c2)oc1C (stereo not given)	36*	2	-8	-4	2
SMILES	D2 antagonist	D2 ag-1	D2 PAM-1	D2 ag-2	D2 PAM-2
COCCNC(=S)N1CCC2CC1c1cc(-c3ccc4c(c3)OCO4)ccc12 (stereo not given)	nt	nt	-3	-4	nt
O=C(NC(=S)N1CCN(c2ccc([N+](=O)[O-])cc2)CC1)c1ccccc1	31*	0	-2	3	-3
c1ccc(CN2C3=NCCCN3c3ccccc32)cc1	-25	-3	-15	3	12
CCOc1ccc(CCNC(=O)c2c(C)oc3ncn(CC(C)C)c(=O)c23)cc1	nt	-1	nt	nt	-1
CCN1CCN(c2c(S(=O)(=O)c3ccc(C)c(C)c3)cnc3ccc(F)cc23)CC1	37*	-1	-12	-5	-21
O=C(CSc1nc2sc3c(c2c(=O)n1-c1ccccc1)CCCC3)NCc1ccco1	-1	2	-6	2	-10
COc1ccc(C[C@@H]2CN3C(=NC[C@@H]3Cc3ccc(O)cc3)N2C[C@H](C)NC(=O)CCC2CCCCC2)cc1	-34	-2	-31	-3	-6
COc1cccc(OC)c1OCCN1CCCC1	-13	-1	-6	-2	-11
CCOc1ccc(CC(=O)NCc2ccc3c(c2)CCN3C(=O)c2ccccc2)cc1OCC	nt	1	nt	nt	8
CC(NC(=O)CN(C)CC(=O)Nc1ccc(F)c(F)c1F)c1ccccc1 (stereo not given)	49*	2	2	-1	2
Cc1onc(-c2ccccc2)c1C(=O)NNC(=O)c1ccccc1	2	0	0	-6	14
Cc1ccc(C(=O)NC(C)C(c2cccs2)N2CCCC2)s1 (stereo not given)	-4	0	-19	7	33*
NC(=O)C(c1ccccc1)C1CCCCC1 (stereo not given)	52*	0	-23	-5	-5
CCOC(=O)CNC(c1ccccc1)c1cc(Br)ccc1NC(=O)CCN1CCOCC1 (stereo not given)	38*	0	-21	-7	-27
Cc1ccc2c(c1)NC(=O)C(CC(=O)NCCCN1CCN(c3cc(Cl)ccc3C)CC1)O2 (stereo not given)	53*	0	-8	1	-28
O=c1cc(N2CCCC2)[nH]c(=O)n1-c1ccc(Cl)cc1	1	0	-5	-6	-5
Cc1ccc(-n2nc(C(=O)N3CCN(c4cc(Cl)ccc4C)CC3)c3c4ccccc4n(C)c3c2=O)cc1	nt	0	nt	nt	-11
CCOc1ccccc1NC(=O)Cn1c(=O)n(CCC(=O)NCc2ccc3c(c2)OCO3)c(=O)c2ccccc21	nt	nt	nt	nt	-3
CCOC(=O)C1CCN(C/C=C/c2ccccc2[N+](=O)[O-])CC1	48*	-1	-13	1	-12
COc1ccc(-n2c(SCC(=O)N3CCOCC3)nc(O)c(Cc3ccccc3)c2=O)cc1	43*	1	-10	-3	-3
CCOc1ccc(OCC)c(NC(=O)c2nnn(CC(=O)Nc3cc(Cl)ccc3OC)c2N)c1	nt	0	nt	nt	-9
CCc1ccc(N2CC(C(=O)OCc3csc(CC(=O)Nc4ccccc4C)n3)CC2=O)cc1 (stereo not given)	-5	1	-3	-4	56*
CCCOc1ccc(CN(C(=O)c2cc(=O)c3ccc(C)cc3o2)C2CCS(=O)(=O)C2)cc1 (stereo not given)	nt	1	nt	nt	13
Cc1ccc(C(C)C)c(OCC(=O)Nc2ccc(S(=O)(=O)Nc3onc(C)c3C)cc2)c1	nt	nt	nt	nt	10
CCc1nc2nc(C)c(NS(=O)(=O)c3ccc(Br)s3)c(=O)n2[nH]1	-30	-1	11	4	31*
